The values that follow come from PubChem BioAssay (NCATS).

The nature of experiment [1]: Cell Viability - NIH 3T3 (AID 541).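 Further: cells exposed to compound for 40 hours; nearly all actives have a fitted effect of over 25% in size.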 Further: potency means the concentration at half of the fitted maximal effect.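 On activity change, negative = cytotoxicity: plate controls were DMSO alone for no effect and tamoxifen positive control for full effect.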 The note with it: NIH 3T3 cell viability, qHTS; activity change, negative = cytotoxicity: at 92.2 µM (top of the series). Put shortly:
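Intracellular ATP (CellTiter-Glo luminescence, 20 min at room temperature) measured after 40 hr compound exposure at 37 °C of 1000 NIH 3T3 mouse fibroblasts/well in complete medium; AC50 derived by Hill-equation modelling of qHTS concentration-response curves.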

A short description of experiment [2]: Cell Viability - H-4-II-E (AID 543).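 Further: cells exposed to compound for 40 hours; on the % scale 0 is the no-effect control and ±100 the full control effect; nearly all actives have a fitted effect of over 35% in size.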 Put shortly:
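CellTiter-Glo luminescence (intracellular ATP) measured after 40 h compound exposure at 37 °C in H-4-II-E rat hepatoma cells seeded at 1500/well. Values are AC50s fitted with the standard Hill equation.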

The nature of experiment [3]: Cellular Toxicity (caspase-3) Jurkat (AID 655).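 Further: cells exposed to compound for 16 h at 37 °C before reading.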 Conditions: Jurkat caspase-3 activation, luminescence; caspase-3 activation: at 92.2 µM (top of the series), DMSO = 0%, tamoxifen = 100%. In outline: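 Jurkat cells (5000/well) in complete medium were treated with compounds for 16 hr at 37 °C, then Caspase-Glo 3/7 luminescence was read after 20 min at room temperature. Data normalized to DMSO (basal) and 100 uM tamoxifen (100%); AC50 from Hill fit.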

Experiment [4] is described as follows: MultiTox-Fluor Cytotoxicity Assay - LYMP1-003 - Dead Cells (AID 961). Further: nearly all actives have a fitted effect of over 70% in size. In outline:
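Dead-cell protease release, detected as bis-AAF-R110 fluorescence at 485/520 nm, was measured in LYMP1-003 cells after 16 h compound treatment at 37 C. AC50 values came from Hill-modeled qHTS curves normalized to DMSO (0%) and 15 uM tetraoctylammonium bromide (100%).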

A short description of experiment [5]: Cell Viability - LYMP1-003 - Assay at 40 hr (AID 964). Further: on the % scale 0 is the no-effect control and ±100 the full control effect; nearly all actives have a fitted effect of over 60% in size. Put shortly: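 Viability is taken as cellular ATP, read by CellTiter-Glo luminescence after 40 h of compound exposure at 37 C. Cells: human lymphoblastoid line LYMP1-003 at 2500/well; AC50 values derived by Hill-equation fitting of concentration-response data.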
Experiment [6] in a line: Cell Viability - LYMP2-021 (AID 974). Further: on the % scale 0 is the no-effect control and ±100 the full control effect; nearly all actives have a fitted effect of over 55% in size. Put shortly: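 AC50 values come from Hill-equation fits to CellTiter-Glo luminescence (ATP content), read after 24 hour compound exposure at 37 C of 2500 LYMP2-021 lymphoblastoid cells/well; tetraoctylammonium bromide as positive control.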
A short description of experiment [7]: Cell Viability - LYMP2-023 (AID 975).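 Further: cellular ATP measured by luciferase luminescence as viability proxy; plate controls were DMSO only for no effect and 92 µM tetraoctylammonium bromide control for full effect; nearly all actives have a fitted effect of over 55% in size.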 In outline: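 Intracellular ATP, read by CellTiter-Glo luminescence, reports viability after 24 hr compound exposure at 37 C. 2500 lymphoblastoid cells/well (LYMP2-023) seeded 5 hr beforehand; Hill fits give AC50; positive control tetraoctylammonium bromide.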
Experiment [8] can be described thus: Cell Viability - LYMP2-006 (AID 978). Further: on the % scale 0 is the no-effect control and ±100 the full control effect; nearly all actives have a fitted effect of over 60% in size. Put shortly:
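Human lymphoblastoid cells, 2500 per well, were preincubated 5 hr at 37 C, then exposed to compounds for 24 hr at 37 C in complete medium. Viability was read as intracellular ATP by CellTiter-Glo luminescence; AC50 from Hill-equation fits of qHTS concentration-response data.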

The nature of experiment [9]: Cell Viability - LYMP2-010 (AID 981). Further: on the % scale 0 is the no-effect control and ±100 the full control effect; nearly all actives have a fitted effect of over 55% in size. Put shortly: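 CellTiter-Glo ATP luminescence measured cytotoxicity after 24 h compound exposure at 37 C. LYMP2-010 cells were seeded at 2500/well, with tetraoctylammonium bromide as control; concentration-response curves gave AC50 values by the Hill equation.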
The nature of experiment [10]: Cell Viability - LYMP2-018 (AID 985).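 Further: plate controls were DMSO only for no effect and tetraoctylammonium bromide at 92 µM for full effect; nearly all actives have a fitted effect of over 50% in size.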 In outline:
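Viability read as CellTiter-Glo luminescence (cellular ATP) after 24 hr compound exposure at 37 C of 2500 LYMP2-018 lymphoblastoid cells/well, pre-plated 5 hr. Hill-equation modelling gave AC50.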

Experiment [11] is described as follows: Cell Viability - LYMP2-020 (AID 986).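 Further: plate controls were DMSO only for no effect and tetraoctylammonium bromide at 92 µM for full effect; nearly all actives have a fitted effect of over 55% in size.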 In outline:
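Cytotoxicity in qHTS format: luminescent ATP readout from CellTiter-Glo after 24 h compound exposure at 37 C in complete medium. LYMP2-020 lymphoblastoid cells were seeded at 2500/well; concentration-response data fitted to the Hill equation for AC50.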

Experiment [12] addresses Thyroid hormone receptor beta (Homo sapiens) (UniProt P10828). Nature of the experiment: qHTS assay for small molecule agonists of thyroid hormone receptor beta signaling (AID 588545; calls by dose curve;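 further: 0% = DMSO only and 100% = 10 nM T3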). Put shortly: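 Stimulation of a TR-driven beta-lactamase reporter was quantified in GripTite HEK 293 cells. Compound series ran for 18 hrs; curves were normalized to T3 and DMSO controls and fitted to yield EC50.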

The target is the same in experiment [13]. Nature of the experiment: qHTS assay for small molecule antagonists of thyroid hormone receptor beta signaling (AID 588547; active means well fitted inhibition curve with a large enough effect in the signal ratio, with a control signal flat, not every such curve was filed as active; the % refers to the signal ratio;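 further: cells stimulated with 0.4 nM T3 agonist during compound exposure; on the % scale 0 is the no-effect control and ±100 the full control effect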). The note with it: TR-UAS-bla HEK293, beta-lactamase ratio, antagonist mode, 18 h. Put shortly:
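TR-UAS-bla GripTite HEK293 cells in 2% charcoal/dextran FBS medium were preincubated 4 h at 37 C, given compound (0.59 nM to 92 uM) plus 0.4 nM T3 (final) for 18 h, then CCF4 for 2 h at RT; Hill fit gave IC50.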

Experiment [14] is described as follows: qHTS assay for small molecule activators of the nuclear factor-kappa B (NF-kB) signaling pathway (AID 651749; active means well fitted activation curve with a large enough effect in the signal ratio; the % refers to the signal ratio; further: % of control where 0% means no effect). The note with it: NF-kB-bla ME-180 cells, beta-lactamase FRET ratio, 16 h; hits give high values. In outline: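 Human ME-180 cervical cells with an NF-kB-bla construct; compounds added via 23 nL pin transfer, DMSO as vehicle; incubation 16 hr. Reporter activity measured by FRET disruption.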

A short description of experiment [15]: qHTS assay for small molecule agonists of the antioxidant response element (ARE) signaling pathway measured by Nrf2-dependant transcriptional activity (AID 720636; active means well fitted curve in the direction sought with a large enough effect in the repeat runs; an effect the other way counts as inactive or inconclusive;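 further: HepG2 cells with an ARE-driven luciferase reporter; % of control where 0% means no effect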). In outline:
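Attachment 6 hr at 37 C, then compound versus DMSO vehicle for 16 hr in ARE-luc HepG2 cells (1% dialyzed FBS); luminescence recorded 30 min after ONE-Glo addition at room temperature.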

Experiment [16] is described as follows: qHTS assay for small molecule activators of the human pregnane X receptor (PXR) signaling pathway (AID 720659; call rule not given here; further: 0% is about no effect).
Experiment [17] has as its target Voltage-gated inwardly rectifying potassium channel KCNH2 (Homo sapiens) (UniProt Q12809). Description: qHTS Assay for Small Molecule Inhibitors of the Human hERG Channel Activity (AID 588834).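 Further: top concentration of the series differs between compounds; on the % scale 0 is the no-effect control and ±100 the full control effect; lower thallium flux fluorescence means stronger hERG block; nearly all actives have a fitted effect of over 50% in size.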 Put shortly: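 In hERG-transduced U2OS cells, dye-loaded for 1 hr at room temperature in dark, test compounds incubated 10 min at 37 °C before thallium stimulation. AC50 values derived by Hill modelling of concentration-response.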

In experiment [18] the target is Nuclear receptor ROR-gamma (Homo sapiens) (UniProt P51449). Description: qHTS assay for small molecule antagonists of the retinoid-related orphan receptor gamma (ROR-gamma) signaling pathway (AID 651802). Further: nearly all actives have a fitted effect of over 60% in size. Further: potency means the concentration at half of the fitted maximal effect. In outline: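 Luminescence (One-Glo, 30 min RT) measured 16 h after compound addition and doxycycline induction at 37C. Reporter: RORE-luciferase under TET-inducible ROR-gamma in CHO cells.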

Experiment [19] is described as follows: Cell Viability - LYMP2-022 (AID 987). In outline: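 Cytotoxicity read as decreased cellular ATP (CellTiter-Glo luminescence, 30 min room temperature) after 24 hours compound exposure of 2500 lymphoblastoid LYMP2-022 cells/well at 37 C. Concentration-response data fitted with standard Hill equation for AC50.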
Experiment [20] is described as follows: Cellular Toxicity (caspase-3) BJ (AID 658).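 Further: cells exposed to compound for 16 hours; 0% = DMSO basal and 100% = 10 µM staurosporine.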 In outline:
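Plated BJ cells (1000/well) rested 5 hr, received compound for 16 hr at 37 °C, then Caspase-Glo 3/7 reagent for 1 hr at room temperature before luminescence reading.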

SMILES strings stand for the structures. “And” between values parts separate entries of the source, which are not always exact repeats. Equal entries are not always repeated. A number with no mark means an inactive call. Results filed as inconclusive are left out. The source made the active and inactive calls. Unless noted, the call rests on the fitted dose curve; in most records, active means well fitted curve in the direction sought with a large enough effect; inconclusive means small, poorly fitted or top-dose-only effect, or another doubt; inactive means no such curve, though single readings can be large; an effect the other way counts as inactive or inconclusive.

Sequence of Voltage-gated inwardly rectifying potassium channel KCNH2 (Homo sapiens) (Q12809 whole entry, looked up): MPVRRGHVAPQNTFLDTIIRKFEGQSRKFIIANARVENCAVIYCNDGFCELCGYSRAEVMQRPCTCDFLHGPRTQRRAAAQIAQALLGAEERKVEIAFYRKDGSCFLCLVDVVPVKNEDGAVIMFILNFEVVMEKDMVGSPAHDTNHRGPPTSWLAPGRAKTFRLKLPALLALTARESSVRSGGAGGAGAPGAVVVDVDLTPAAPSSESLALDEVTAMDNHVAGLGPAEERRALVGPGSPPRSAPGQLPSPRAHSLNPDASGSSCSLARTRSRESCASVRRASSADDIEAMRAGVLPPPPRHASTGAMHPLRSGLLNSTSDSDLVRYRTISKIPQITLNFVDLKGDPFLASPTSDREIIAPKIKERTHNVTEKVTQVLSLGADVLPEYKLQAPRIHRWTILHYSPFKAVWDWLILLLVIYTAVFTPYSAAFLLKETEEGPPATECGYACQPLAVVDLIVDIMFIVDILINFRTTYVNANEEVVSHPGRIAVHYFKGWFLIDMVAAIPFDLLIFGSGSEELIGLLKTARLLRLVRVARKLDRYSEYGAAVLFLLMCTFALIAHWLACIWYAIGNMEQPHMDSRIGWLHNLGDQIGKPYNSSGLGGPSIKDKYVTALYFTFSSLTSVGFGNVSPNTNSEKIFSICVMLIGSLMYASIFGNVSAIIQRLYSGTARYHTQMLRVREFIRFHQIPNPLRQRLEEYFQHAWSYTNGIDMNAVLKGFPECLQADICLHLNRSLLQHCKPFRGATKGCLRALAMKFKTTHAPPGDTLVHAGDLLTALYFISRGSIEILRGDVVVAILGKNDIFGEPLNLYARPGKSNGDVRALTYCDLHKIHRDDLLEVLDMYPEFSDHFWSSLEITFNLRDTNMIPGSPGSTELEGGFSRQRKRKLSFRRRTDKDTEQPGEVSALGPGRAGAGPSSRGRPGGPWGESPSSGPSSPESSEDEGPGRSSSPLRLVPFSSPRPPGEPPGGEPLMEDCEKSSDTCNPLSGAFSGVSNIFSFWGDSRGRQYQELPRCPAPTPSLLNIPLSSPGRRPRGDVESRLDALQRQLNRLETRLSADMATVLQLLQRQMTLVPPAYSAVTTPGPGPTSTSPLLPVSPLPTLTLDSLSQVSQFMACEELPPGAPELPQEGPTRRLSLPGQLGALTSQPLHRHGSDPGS
Sequence of Thyroid hormone receptor beta (Homo sapiens) (P10828 whole entry, looked up): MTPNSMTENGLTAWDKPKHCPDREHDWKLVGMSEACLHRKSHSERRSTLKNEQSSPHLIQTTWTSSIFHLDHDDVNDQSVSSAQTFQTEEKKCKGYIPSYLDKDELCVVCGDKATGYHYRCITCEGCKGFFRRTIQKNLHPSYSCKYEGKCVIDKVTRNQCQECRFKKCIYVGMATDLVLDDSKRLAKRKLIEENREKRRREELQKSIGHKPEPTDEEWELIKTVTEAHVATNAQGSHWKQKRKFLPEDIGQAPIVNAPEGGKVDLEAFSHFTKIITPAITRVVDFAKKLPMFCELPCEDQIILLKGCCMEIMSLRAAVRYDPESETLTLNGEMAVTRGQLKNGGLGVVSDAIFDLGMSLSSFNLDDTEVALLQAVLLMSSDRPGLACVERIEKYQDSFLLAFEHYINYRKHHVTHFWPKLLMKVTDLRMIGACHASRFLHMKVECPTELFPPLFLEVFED
Sequence of Nuclear receptor ROR-gamma (Homo sapiens) (P51449 whole entry, looked up): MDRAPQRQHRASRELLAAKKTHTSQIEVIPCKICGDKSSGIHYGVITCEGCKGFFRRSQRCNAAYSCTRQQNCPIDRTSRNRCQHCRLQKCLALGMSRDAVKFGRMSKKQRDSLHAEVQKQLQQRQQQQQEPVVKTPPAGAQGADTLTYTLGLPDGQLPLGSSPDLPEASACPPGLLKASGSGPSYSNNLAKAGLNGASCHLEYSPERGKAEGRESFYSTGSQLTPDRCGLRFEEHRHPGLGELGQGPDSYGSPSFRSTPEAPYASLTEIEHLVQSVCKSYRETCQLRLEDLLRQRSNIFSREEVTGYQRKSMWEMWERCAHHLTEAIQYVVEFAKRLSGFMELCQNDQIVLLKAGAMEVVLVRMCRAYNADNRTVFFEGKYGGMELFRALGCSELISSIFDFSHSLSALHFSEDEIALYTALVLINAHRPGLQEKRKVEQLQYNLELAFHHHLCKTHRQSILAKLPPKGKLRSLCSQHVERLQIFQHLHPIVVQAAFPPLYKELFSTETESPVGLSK

On to `[N-]=[N+]=[N-]`, for which the Potency result in experiment [1], in experiment [2], in experiment [4], in experiment [5], in [6] and in experiment [7] was “inactive” in each case. Besides, the Potency result in experiment [8], in [9], in [10], in experiment [11], in [12] and in experiment [15] was “inactive” throughout. The caspase-3 activation in [3] was 1.16%. Further, in experiment [13], the activity change % (negative = inhibition) was 7.76%. Besides, in experiment [14], the activation was 0.007%. In addition, the outcome in experiment [16] was inactive.

For `O=C(O)C(Br)Br`, the Potency entry in [1], in [4], in [5], in [6], in experiment [8] and in [9] was “inactive” throughout. In addition, the Potency entry in experiment [11], in experiment [17] and in experiment [18] was “inactive” throughout. For the same compound, the caspase-3 activation in [3] is 6.46%. Also, the activity change % (negative = inhibition) in experiment [13] was 8.3%. Moreover, the activation in experiment [14] is -1.25%. Besides, the call in experiment [16] was inactive.

As to `ClP(Cl)(Cl)(Cl)Cl`, the Potency entry in experiment [1], in [2], in [4], in [5], in experiment [7] and in experiment [8] was “inactive” throughout. For the same compound, the Potency result in experiment [10], in [11], in [19], in [12], in experiment [17] and in experiment [18] was “inactive” each time. Moreover, the Potency result in experiment [15] is “inactive”. For the same compound, the caspase-3 activation in experiment [3] is 0.993%. The activity change % (negative = inhibition) in experiment [13] was -5.32%. Moreover, in experiment [14], the activation is -0.207%. In [16], the compound was called inactive.

Consider `CCCCC(CC)COC(=O)c1ccc(C(=O)OCC(CC)CCCC)c(C(=O)OCC(CC)CCCC)c1` (centres undefined), for which the Potency entry in experiment [1], in experiment [2], in experiment [4], in [5], in experiment [6] and in experiment [7] was “inactive” in each case. For the same compound, the Potency result in [8], in experiment [9], in experiment [11], in experiment [12], in [17] and in experiment [18] was “inactive” throughout. Also, the Potency entry in [15] was “inactive”. Moreover, the compound was classed as inactive in experiment [20] and in experiment [16]. Moreover, the activity change % (negative = inhibition) in [13] was 11.5%. Moreover, the activation in [14] is 1.1%.

On to `O=[N+]([O-])c1ccccc1CCl`, for which the Potency in experiment [1] was 12.6 µM (active); in experiment [18], 42.2 µM (active). In experiment [3], the caspase-3 activation was -0.153%. Further, the result in experiment [20] and in experiment [16] was inactive. Also, the Potency entry in experiment [4], in experiment [5], in [12], in experiment [17] and in experiment [15] was “inactive” throughout. Moreover, the activation in [14] is 0.905%.

For `O=[N+]([O-])c1ccccc1O`, the Potency result in experiment [2], in experiment [4], in [5], in experiment [6], in experiment [7] and in experiment [8] was “inactive” throughout. Also, the Potency entry in experiment [9], in experiment [10], in experiment [11], in experiment [19], in [12] and in experiment [18] was “inactive” in each case. Besides, the Potency result in [15] is “inactive”. Besides, the caspase-3 activation in experiment [3] was 1.37%. Besides, the activity change % (negative = inhibition) in experiment [13] was -16.2%. In addition, the call in [16] was inactive.

Consider `CCOS(C)(=O)=O`, for which the Potency result in [1], in experiment [2], in experiment [5], in [6], in [7] and in [8] was “inactive” in each case. The Potency entry in experiment [9], in [10], in [19], in experiment [17], in experiment [18] and in experiment [15] was “inactive” throughout. Further, the caspase-3 activation in [3] is 0.622%. The call in experiment [20] and in experiment [16] was inactive. Also, the activity change % (negative = inhibition) in [13] was -1.09%. Further, in experiment [14], the activation is 0.8%.

Consider `BrC(Br)Br`, for which the Potency entry in experiment [2], in experiment [4], in experiment [5], in [8], in [9] and in experiment [11] was “inactive” in each case. The Potency result in experiment [12], in experiment [17], in [18] and in experiment [15] was “inactive” throughout. Also, the result in experiment [20] and in experiment [16] was inactive. For the same compound, the activity change % (negative = inhibition) in experiment [13] is -8.09%. The activation in [14] is 0.744%.

For the compound `Cc1ccc(N)cc1N`, the Potency result in experiment [1], in [2], in experiment [5], in experiment [6], in experiment [7] and in experiment [8] was “inactive” in each case. Moreover, the Potency result in experiment [9], in [10], in [11], in experiment [19], in experiment [12] and in experiment [18] was “inactive” each time. For the same compound, in experiment [15], the Potency entry was “inactive”. In addition, the caspase-3 activation in [3] is -0.424%. For the same compound, the call in experiment [20] and in [16] was inactive. In experiment [13], the activity change % (negative = inhibition) is 0.49% and -2.4%. In [14], the activation is -0.705% and -3.37%.

As to `O=C(O)C(Br)CBr` (centres undefined), the caspase-3 activation in [3] is 1.63%. The Potency entry in [4], in [6], in experiment [7], in [8], in [9] and in [11] was “inactive” in each case. Moreover, the Potency entry in [19], in experiment [12], in experiment [17], in experiment [18] and in experiment [15] was “inactive” in each case. Moreover, the activity change % (negative = inhibition) in [13] was 10.8%. Further, the activation in experiment [14] is 1.48%. For the same compound, the result in experiment [16] was inactive.
